Reference: PubChem BioAssay (NCI)
This is part of a sample that, as a whole, favours compounds with a hit. Of some 83,000 tested, about 20% had one in any assay.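 Cell lines were cultured in 96-well plates, exposed to a single compound concentration, and assessed for percent growth 48 hours later.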 The source made the active and inactive calls.

System: CCRF-CEM leukemia
Experiment: NCI-60 one-dose screen, 48 h (100 = growth as untreated, 0 = no growth, -100 = all killed)
Details: 10 µM unless noted
Description: Growth inhibition of the CCRF-CEM human tumor cell line is measured as a screen for anti-cancer activity. Cells are grown in 96 well plates and exposed to the test compound for 48 hours. Compounds are tested at a single concentration, which is 10^-5 M for most compounds. The reported endpoint is percent growth (GI% or GIPRCNT), where numbers from 0 - 100% represent growth inhibition, and numbers from -100% - 0 represent cell death. For example, a value of 40 represents 60% growth inhibition. A value of 0 means no net growth occurred over the course of the experiment. A value of -40 indicates 40% of cells at the beginning of the experiment died by the end of the experiment. A value of -100 means all cells are dead at the end of the experiment.
NCI-60 Human Tumor Cell Lines Screen was performed using the standard one-dose NCI protocol, which is described in more detail at https://dtp.cancer.gov/discovery_development/nci-60/default.htm.
Compounds with GIPRCNT values below 10 were considered active. Activity score was based on GIPRCNT using the following formula: […]
Score is 0 for GIPRCNT values of 100 or above, 50 for GIPRCNT values of 0, and 100 for GIPRCNT values of -100.

Row | Compound | growth
1 | Cc1cc(CCl)c(C)cc1CCl | 19.7% (inactive)
2 | COc1cc(C2CC(=O)Nc3nc(N)[se]c32)c(OC)c2c1OCO2 (stereo not given) | 104% (inactive)
3 | OC1(c2ccccc2F)c2ccccc2C2=NCCN21 (stereo not given) | 93% (inactive)
4 | C1CNC2CCCC2C1 (stereo not given) | 106% (inactive)
5 | CCC(C)/C=C(C)/C=C/C(=O)c1c(O)c(-c2ccc(O)cc2)c[nH]c1=O (stereo not given) | 16.2% (inactive)
6 | C/C(=N/OC(=O)N(C)C)c1cc(Cl)ccc1Cl | 91.7% (inactive)
7 | C/C(=C\c1cc(C(F)(F)F)n(-c2ccc(N)cc2)n1)[C@@H]1C[C@@H]2O[C@]2(C)CCC[C@H](C)[C@H](O)[C@@H](C)C(=O)C(C)(C)[C@@H](O)CC(=O)O1 | 12.8% (inactive)
8 | CCN1CC2(CN(CC)C1=S)C(=O)NC(=O)NC2=O | 101% (inactive)
9 | CC1(C)N=C(N)N=C(N)N1c1ccc(CNC(=O)Nc2ccc(S(=O)(=O)F)c(Cl)c2)c(Cl)c1 | 17.5% (inactive)
10 | O=C1C=CC(=O)C2C1C1(Cl)C(Cl)=C(Cl)C2(Cl)C1(Cl)Cl (stereo not given) | 60.4% (inactive)
11 | CC(=O)Oc1ccc(Cl)cc1 | 104% (inactive)
12 | O=C(CCc1ccco1)NC1CCN(CC2(c3ccc(Cl)cc3)CCC2)CC1 | 6.1% (active)
13 | Cc1cc(C)nc(C)c1.[Cl][Hg][Cl] | 78.3% (inactive)
14 | Oc1ccc(Br)cc1CN1CCN(Cc2ccc(Cl)cc2)CC1 | 26.7% (inactive)
15 | CNC(=O)Oc1ccccc1-c1ccccc1 | 94.1% (inactive)
16 | ClCCN(CCCl)c1ccc(C=NCCc2c[nH]c3ccccc23)cc1 | 54.1% (inactive)
17 | O=C(CF)N(O)c1ccc(/C=C/c2ccccc2)cc1 | 13.5% (inactive)
18 | O=C(O)CNC(=O)c1ccccc1 | 101% (inactive)
19 | CC1(C)N=C(N)N=C(N)N1c1ccc(CCCCc2ccc(S(=O)(=O)F)cc2)c(Cl)c1 | 11.5% (inactive)
20 | COC(=O)C1CC2c3ccccc3C1c1ccccc12 (stereo not given) | 83.4% (inactive)

Row | Compound | growth
21 | O=C1c2ccccc2C(=O)N1[N+](=O)[O-] | 90% (inactive)
22 | Cc1cccc(N(C)c2cccc3c2C(=O)[Se]C3)c1C | 56.1% (inactive)
23 | COc1ccc(/C=C\c2cc(OC)c(OC)c(OC)c2)cc1N/C=C\C(=O)c1c[nH]c2ccccc12 | 5.7% (active)
24 | CNC(=O)Oc1cc(C(C)C)ccc1Sc1ccc(C(C)C)cc1OC(=O)NC | 36.5% (inactive)
25 | O=C(CCCN1CCC2(CC1)C(=O)NCN2c1ccc(F)cc1)c1ccc(F)cc1 | 96.9% (inactive)
26 | CC1COC(=O)C1 (stereo not given) | 95.4% (inactive)
27 | O=[As]c1ccc(C(=O)c2ccc(Oc3ccccc3)cc2)cc1 (stereo not given) | -33.1% (active)
28 | [Cl][Hg][n]1cnc2c(Cl)c(Cl)c(Cl)cc21 | 102% (inactive)
29 | CC12CCC(=O)C=C1CCC1C2CCC2(C)C(C(=O)COC(=O)Cc3ccc(N(CCCl)CCCl)cc3)CCC12 (stereo not given) | 26.7% (inactive)
30 | CCN(CC)c1ccc(C=C2C(=O)NC(=S)NC2=O)cc1 | 38.9% (inactive)
31 | CCOc1cc(C=C(C#N)C#N)cc(Br)c1O | 102% (inactive)
32 | N#CC1=C(N)Oc2cc3c(cc2C1c1cccs1)OCO3 (stereo not given) | 21.4% (inactive)
33 | S=P(NC1CCCCC1)(N1CC1)N1CC1 | 102% (inactive)
34 | Oc1ccccc1OB(Oc1ccccc1O)N(CCCl)CCCl | 18.4% (inactive)
35 | CCOC(=O)c1cnc(SCc2ccc(Cl)c(Cl)c2)nc1N1CC1 | 38% (inactive)
36 | O=[N+]([O-])c1ccc2cnn(CSP(=S)(c3ccccc3)c3ccccc3)c2c1 | 45.9% (inactive)
37 | CC(C)[C@]12O[C@H]1[C@@H]1O[C@]13[C@]1(O[C@H]1C[C@H]1C4=C(CC[C@@]13C)C(=O)OC4)[C@@H]2OC(=O)OC(C)(C)C | 13.4% (inactive)
38 | Fc1ccc(C2=NN(c3ccccc3)C(c3sc(N(CCCl)CCCl)nc3Cl)C2)cc1 (stereo not given) | 83.1% (inactive)
39 | N#[N+]c1cnc([O-])[nH]c1=O | 69.9% (inactive)
40 | NC(=O)SCC(=O)Nc1ccc([As](=O)(O)O)cc1 | 59.3% (inactive)
